One test deals with Albumin (Bos taurus) (UniProt P02769). As to the kind of experiment: bovine serum albumin binders on microarray, profiling panel, artefact control for SMM control protein annotation, biochemical, small-molecule microarray, Alexa647 label, 635/667 nm fluorescence (AID 1118).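 Also: score merges 667 nm emission intensity and signal-to-noise per printed compound spot.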 To be noted: BSA-A647 binding, fluorescence 635 nm, higher = more signal.
A short description of test [1]: small-molecule microarray binders of probe aXIP, primary screen, biochemical, NeuroSMM set, 635/667 nm fluorescence (AID 1119).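 Also: probe is the protein aXip251-270 applied at 1 µg/mL to compound-printed slides; binding of probe to printed compounds measured as 667 nm fluorescence plus signal to noise.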 Conditions: higher = more signal, called active from +8 up or from −8 down.
Test [2] is described as follows: small-molecule binders of probe aNOTCH3, primary screen, biochemical, small-molecule microarray, 635/667 nm fluorescence (AID 1120).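 Also: probe is a biotin-tagged antibody raised against NOTCH3 rather than NOTCH3 protein; score merges spot fluorescence near 667 nm with spot signal to noise.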 Conditions: higher = more signal.
A short description of test [3]: small-molecule binders of probe aNOTCH2, primary screen, biochemical, small-molecule microarray, 635/667 nm fluorescence (AID 1121).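 Also: score merges feature fluorescence read at 667 nm with its signal to noise.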 To be noted: higher = more signal.
Test [4] concerns the target Carbonic anhydrase 2 (Homo sapiens) (UniProt P00918). As to the kind of experiment: CAII small-molecule binders, profiling panel, biochemical, small-molecule microarray, Alexa647-labelled CAII (AID 1122). To be noted: CAII-A647 binding fluorescence, higher = more signal.
Test [5] in a line: COS7 lysate on small-molecule microarray, probe aHis, 635 nm (AID 1123).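 Also: z-score combines 667nm fluorescence intensity with signal-to-noise per printed compound spot.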 Conditions: COS7 cell lysate, fluorescence, higher = more signal.
A short description of test [6]: compound binding in COS7 lysate, probe aLAP1, primary screen, cell lysate, small-molecule microarray (AID 1124).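 Also: lysate comes from COS7 cells expressing LAP1 and is applied at 0.3 µg/mL; score merges spot fluorescence near 667 nm with signal-to-noise over triplicate slides.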 Conditions: probe aLAP1, fluorescence, higher = more signal.
The subject of another test is Sam68 (KHDRBS1). As to the kind of experiment: Sam68 small-molecule binders, primary screen, biochemical, small-molecule microarray, 635 nm fluorescence (AID 1125).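 Also: score merges 667 nm channel intensity with signal to noise over triplicate slides.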 Conditions: small-molecule microarray binding, higher = more signal.
Test [7] concerns Chordin-like protein 2 (CHRDL2). As to the kind of experiment: CHRDL2 small-molecule binders, primary screen, biochemical, small-molecule microarray, 635 nm fluorescence (AID 1126).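 Also: printed compound slides probed with Chrdl2 protein at 4 µg/mL for 1 h at 4 C; score merges 667 nm emission intensity with signal to noise over three replicate slides.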 To be noted: small-molecule microarray binding, fluorescence 635 nm; higher = more signal.
The target of test [8] is Concanavalin-A (Canavalia ensiformis) (UniProt P02866). As to the kind of experiment: ConA small-molecule binders, primary screen, artefact control for SMM control protein annotation, biochemical, small-molecule microarray, Alexa647 label, 635 nm (AID 1127).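 Also: z combines 667 nm emission intensity with signal-to-noise across three replicate slides.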 To be noted: ConA-A647 binding fluorescence, higher = more signal.
Chain of Concanavalin-A (Canavalia ensiformis) (P02866 whole entry, looked up): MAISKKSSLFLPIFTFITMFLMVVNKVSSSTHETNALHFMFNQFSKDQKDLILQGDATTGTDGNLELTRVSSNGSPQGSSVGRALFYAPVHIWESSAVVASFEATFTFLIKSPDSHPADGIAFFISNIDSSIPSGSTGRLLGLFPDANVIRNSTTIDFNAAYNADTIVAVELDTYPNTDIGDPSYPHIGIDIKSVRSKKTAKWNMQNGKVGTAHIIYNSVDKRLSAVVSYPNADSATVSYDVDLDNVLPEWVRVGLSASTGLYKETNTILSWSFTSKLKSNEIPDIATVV
Test [9] can be described thus: anti-His antibody binders, primary screen, artefact control for SMM control protein annotation, biochemical, small-molecule microarray, 635 nm fluorescence (AID 1128).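 Also: score merges feature fluorescence with signal-to-noise for each printed compound spot.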 To be noted: anti-His Alexa647 antibody binding, higher = more signal.
The test system of test [10] is Human papillomavirus type 1a E7 protein (residues 1-88). As to the kind of experiment: HPV1a E7 small-molecule binders, primary screen, biochemical, small-molecule microarray, residues 1-88, 635 nm (AID 1129). To be noted: small-molecule microarray binding, fluorescence 635 nm; higher = more signal.
The target of test [11] is Focal adhesion kinase 1 (Homo sapiens) (UniProt Q05397). As to the kind of experiment: small-molecule microarray binders of FAK, primary screen, biochemical, 635/667 nm fluorescence, BSA, DTT (AID 1130).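 Also: composite of spot emission at 667 nm and signal to noise over triplicate slides.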 Conditions: PTK2 binding, 635 nm fluorescence, higher = more signal.
Chain of Focal adhesion kinase 1 (Homo sapiens) (Q05397 whole entry, looked up): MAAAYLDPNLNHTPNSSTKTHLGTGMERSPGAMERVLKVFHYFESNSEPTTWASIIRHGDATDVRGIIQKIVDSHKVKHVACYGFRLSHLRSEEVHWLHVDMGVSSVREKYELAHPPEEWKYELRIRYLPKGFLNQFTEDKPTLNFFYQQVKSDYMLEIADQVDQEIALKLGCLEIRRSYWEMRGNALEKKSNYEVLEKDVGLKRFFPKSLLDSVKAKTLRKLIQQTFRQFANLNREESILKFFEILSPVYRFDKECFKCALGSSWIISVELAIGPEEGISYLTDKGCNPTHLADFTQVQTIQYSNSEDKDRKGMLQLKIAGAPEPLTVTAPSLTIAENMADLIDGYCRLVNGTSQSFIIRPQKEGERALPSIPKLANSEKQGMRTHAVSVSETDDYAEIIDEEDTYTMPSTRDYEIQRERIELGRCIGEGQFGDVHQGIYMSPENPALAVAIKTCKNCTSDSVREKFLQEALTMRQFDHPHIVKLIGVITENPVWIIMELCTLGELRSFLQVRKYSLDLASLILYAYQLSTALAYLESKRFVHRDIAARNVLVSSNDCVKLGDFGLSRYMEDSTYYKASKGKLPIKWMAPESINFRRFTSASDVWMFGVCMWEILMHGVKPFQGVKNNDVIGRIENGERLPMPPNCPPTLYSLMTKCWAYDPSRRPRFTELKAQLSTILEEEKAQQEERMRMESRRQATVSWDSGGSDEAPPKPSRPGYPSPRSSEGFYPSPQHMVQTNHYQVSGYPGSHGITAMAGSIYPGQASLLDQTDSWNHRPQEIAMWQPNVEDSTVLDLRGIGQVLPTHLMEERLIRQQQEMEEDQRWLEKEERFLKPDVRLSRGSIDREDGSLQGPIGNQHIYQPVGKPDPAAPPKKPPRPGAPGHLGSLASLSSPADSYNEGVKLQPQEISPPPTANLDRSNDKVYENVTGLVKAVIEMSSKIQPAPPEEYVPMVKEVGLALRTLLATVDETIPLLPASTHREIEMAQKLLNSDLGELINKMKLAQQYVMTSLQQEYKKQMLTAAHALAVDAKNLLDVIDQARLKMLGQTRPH
Test [12] concerns Fibrinogen (Alexa647-labelled). As to the kind of experiment: fibrinogen binders on compound microarrays, profiling panel, artefact control for SMM control-protein annotation, biochemical, small-molecule microarray, 635/667 nm fluorescence (AID 1131).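 Also: z-score merges 667 nm fluorescence with per-spot signal-to-noise over triplicate slides.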 To be noted: fibrinogen-A647 binding fluorescence, higher = more signal.
Test [13] addresses Follistatin (Homo sapiens) (UniProt P19883). As to the kind of experiment: follistatin binders on small-molecule microarrays, primary screen, biochemical, small-molecule microarray, 635/667 nm fluorescence (AID 1132). To be noted: FST binding, 635 nm fluorescence, higher = more signal.
Test [14] deals with Fibroblast growth factor 2 (Homo sapiens) (UniProt P09038). As to the kind of experiment: FGF2 binders on small-molecule microarrays, primary screen, biochemical, small-molecule microarray, 635/667 nm fluorescence (AID 1133). Conditions: small-molecule microarray binding, FGF2, fluorescence 635/667; higher = more signal.
Chain of Fibroblast growth factor 2 (Homo sapiens) (P09038 whole entry, looked up): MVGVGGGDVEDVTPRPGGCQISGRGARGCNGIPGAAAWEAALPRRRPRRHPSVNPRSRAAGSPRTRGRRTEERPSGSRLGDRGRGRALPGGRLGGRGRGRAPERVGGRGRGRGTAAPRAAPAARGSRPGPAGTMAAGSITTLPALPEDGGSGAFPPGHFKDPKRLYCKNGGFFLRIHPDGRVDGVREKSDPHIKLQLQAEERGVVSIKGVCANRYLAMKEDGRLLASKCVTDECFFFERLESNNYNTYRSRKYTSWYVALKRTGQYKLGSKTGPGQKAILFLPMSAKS
Test [15] can be described thus: mitochondrial membrane potential change in A549 cells, profiling panel, cell-based, JC-1 fluorescence, basal, 24 h, 100 nL (AID 1138).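 Also: A549 lung adenocarcinoma cells under basal conditions with no added stimulus; test concentration not given here.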 To be noted: higher = more signal.
For another test, the system named is Lefty1. As to the kind of experiment: Lefty1 binders on small-molecule microarrays, primary screen, biochemical, small-molecule microarray, 635/667 nm fluorescence (AID 1139). Conditions: small-molecule microarray binding, fluorescence 635/667; higher = more signal.
The test system of test [16] is wheat germ agglutinin (Triticum aestivum), Alexa647-labelled. As to the kind of experiment: wheat germ agglutinin binders on compound microarrays, profiling panel, artefact control for SMM control-protein annotation, biochemical, small-molecule microarray, 635/667 nm fluorescence (AID 1140).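 Also: score merges 667 nm feature emission with signal to noise over triplicate slides.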 To be noted: WGA-A647 binding, 635 nm fluorescence, higher = more signal.
The target in test [17] is Luciferin 4-monooxygenase (Photinus pyralis) (UniProt P08659). As to the kind of experiment: firefly luciferase enzyme inhibitors, primary screen, biochemical, luminescence, purified enzyme, 2006 set (AID 1141).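 Also: cell-free assay with purified firefly luciferase at 100 ng per well in PBS; test concentration not given here.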 Conditions: SteadyGlo luminescence, 30 min, higher = more signal, called active from +8 up or from −8 down.
Chain of Luciferin 4-monooxygenase (Photinus pyralis) (P08659 whole entry, looked up): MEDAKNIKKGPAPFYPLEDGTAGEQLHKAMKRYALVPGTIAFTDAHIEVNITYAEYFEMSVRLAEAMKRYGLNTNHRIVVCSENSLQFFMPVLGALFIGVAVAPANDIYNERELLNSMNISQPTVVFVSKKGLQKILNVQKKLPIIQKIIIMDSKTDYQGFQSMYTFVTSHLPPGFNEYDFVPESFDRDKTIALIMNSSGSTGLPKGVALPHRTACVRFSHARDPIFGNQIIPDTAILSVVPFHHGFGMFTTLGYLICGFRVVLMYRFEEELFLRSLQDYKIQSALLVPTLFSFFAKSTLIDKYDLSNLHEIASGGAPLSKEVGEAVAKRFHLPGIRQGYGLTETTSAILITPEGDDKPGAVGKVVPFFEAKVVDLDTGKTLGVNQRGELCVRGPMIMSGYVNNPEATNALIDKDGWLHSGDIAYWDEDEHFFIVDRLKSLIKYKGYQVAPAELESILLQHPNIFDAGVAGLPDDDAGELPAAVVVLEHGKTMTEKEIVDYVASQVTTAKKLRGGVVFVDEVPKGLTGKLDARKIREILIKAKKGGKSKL

Calls of active or inactive are those of the source.

Chain of Follistatin (Homo sapiens) (P19883 whole entry, looked up): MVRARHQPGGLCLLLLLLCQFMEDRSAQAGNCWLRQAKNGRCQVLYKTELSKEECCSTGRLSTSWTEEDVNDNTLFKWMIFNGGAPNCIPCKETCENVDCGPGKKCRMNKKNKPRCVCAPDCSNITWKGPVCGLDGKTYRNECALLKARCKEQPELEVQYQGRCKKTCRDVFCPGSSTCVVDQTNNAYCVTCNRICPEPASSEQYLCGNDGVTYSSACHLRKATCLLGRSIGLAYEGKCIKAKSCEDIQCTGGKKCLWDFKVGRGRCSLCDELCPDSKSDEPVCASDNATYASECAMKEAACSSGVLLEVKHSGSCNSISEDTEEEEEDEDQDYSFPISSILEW
Chain of Albumin (Bos taurus) (P02769 whole entry, looked up): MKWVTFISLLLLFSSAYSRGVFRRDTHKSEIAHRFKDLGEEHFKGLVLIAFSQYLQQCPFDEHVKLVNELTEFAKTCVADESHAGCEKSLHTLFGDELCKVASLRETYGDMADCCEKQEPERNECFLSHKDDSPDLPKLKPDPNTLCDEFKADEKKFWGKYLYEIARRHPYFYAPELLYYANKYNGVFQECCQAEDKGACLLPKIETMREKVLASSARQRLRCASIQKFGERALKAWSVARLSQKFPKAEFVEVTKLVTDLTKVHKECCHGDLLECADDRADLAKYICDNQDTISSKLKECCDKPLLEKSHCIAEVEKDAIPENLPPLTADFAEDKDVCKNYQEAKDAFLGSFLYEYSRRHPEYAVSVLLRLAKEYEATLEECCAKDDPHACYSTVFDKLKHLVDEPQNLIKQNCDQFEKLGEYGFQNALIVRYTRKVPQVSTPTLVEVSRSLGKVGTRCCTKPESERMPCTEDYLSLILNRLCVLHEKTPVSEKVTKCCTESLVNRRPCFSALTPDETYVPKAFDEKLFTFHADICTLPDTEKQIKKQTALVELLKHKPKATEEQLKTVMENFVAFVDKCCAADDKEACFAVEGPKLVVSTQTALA

`[N-]=[N+]=NCc1ccccc1[C@@H]1OC(c2ccc(OCCCO)cc2)=N[C@]1(CCS(=O)(=O)c1ccccc1)C(=O)NCC(O)CO` (stereo not given in full): the composite z-score was 0.979 in the test with Albumin (Bos taurus); 0.13 in [2]; 0.208 in test [3]; 0.526 in [4]; 3.18 in test [5]; 1.01 in [6]. Also, the composite z-score in the test with Sam68 (KHDRBS1) was 1.29; in [7], -0.563; in test [8], 1.18; in [9] it was 2.39; in [10], 1.28; in [11] it was 0.546. Further, the composite z-score in test [12] was determined as 1.03; in test [13], 1.29; in [14], 1.05; in the test with Lefty1, 0.171; in test [16], 1.16. The composite Z-score in [1] is 0.131 (inactive). For the same compound, the z-score in [15] was -0.145; in test [17], -1.93 (inactive).

As to `CC(CO)N1C(=O)[C@@H]2[C@H]3C(=O)OCC=C[C@H]3OC23C=CCN(CCN2CCOCC2)C(=O)[C@@H]13` (stereo not given in full), the composite z-score is 0.138 in the test with Albumin (Bos taurus); -0.152 in [2]; -0.117 in [3]; 0.302 in test [4]; -1.05 in [5]; -0.586 in [6]. Also, the composite z-score is -0.0161 in the test with Sam68 (KHDRBS1); -0.235 in test [7]; -0.22 in [8]; 1.01 in test [9]; -0.549 in test [10]; -0.568 in test [11]. The composite z-score in [12] is -1.3; in test [13], 0.207; in [14], -0.443; in the test on Lefty1 it was 0.27; in test [16], 0.11. Besides, in test [1], the composite Z-score was -0.0888 (inactive). For the same compound, the z-score is 0.659 in test [15] and -0.531 (inactive) in [17].

Take `C=C(COC)C(=O)CC[C@@H](OC(=O)c1cccnc1)c1ccc(OCCO)cc1`: the composite z-score in the test with Albumin (Bos taurus) was -0.283; in test [2] it was 0.176; in test [3], 0.0362; in test [4], 0.751; in test [5], 1; in [6] it was 0.211. Further, the composite z-score is 0.629 in the test on Sam68 (KHDRBS1); 1.12 in test [7]; 0.388 in test [8]; 0.282 in test [9]; 0.659 in test [10]; -0.157 in [11]. Besides, the composite z-score came to 0.108 in test [12]; 1.4 in test [13]; 1.78 in test [14]; 1.21 in the test on Lefty1; 0.237 in test [16]. For the same compound, in [1], the composite Z-score is 0.517 (inactive). Besides, the z-score in [15] was 0.822; in test [17] it was -3.79 (inactive).

For the compound `[N-]=[N+]=NCc1ccccc1[C@H]1OC(c2ccc(OCCCO)cc2)=N[C@@]1(CCS(=O)(=O)c1ccccc1)C(=O)NCC(O)CO` (stereo not given in full), the composite z-score with Albumin (Bos taurus) was 0.567; in [2] it was 0.11; in test [3], 0.0697; in test [4], 0.736; in test [5], 3.48; in test [6], 1.04. Also, the composite z-score is 1.06 with Sam68 (KHDRBS1); -0.0485 in test [7]; 0.939 in test [8]; 2.5 in test [9]; 1.26 in test [10]; 1.33 in test [11]. Besides, the composite z-score in [12] was 1.01; in test [13], 1.36; in test [14] it was 0.877; in the test on Lefty1, -0.385; in [16] it was 0.983. Besides, in [1], the composite Z-score was 0.652 (inactive). Further, the z-score in [15] is -1.22; in [17] it was -0.986 (inactive).

Consider `CC=CC(O)C1C=CC2C(=O)N(c3ccccc3)C(=O)C2N1Nc1ccccc1F` (stereo not given), for which the composite z-score with Albumin (Bos taurus) stood at 0.245; in test [2], 0.541; in test [3], 0.468; in [4], 0.74; in test [5] it was 2.08; in test [6], 0.412. The composite z-score in the test on Sam68 (KHDRBS1) was determined as 0.338; in test [7] it was 0.295; in [8], 0.0905; in [9], 0.817; in test [10] it was 0.217; in [11], 0.451. For the same compound, the composite z-score was -1.06 in test [12]; 0.0954 in [13]; -0.189 in test [14]; -0.844 with Lefty1; 0.0224 in [16]. The composite Z-score in test [1] was 1.48 (inactive). Besides, the z-score was -1.05 in test [15] and 0.597 (inactive) in [17].
